Bioassay records from PubChem.
Pol beta inh = DNA polymerase beta (human) inhibition | P06746 | AID 485314 | Pol beta primer extension/strand displacement, fluorescence kinetic | Potency, µM (doses to about 114 µM), hits mostly inhibitors | 1.3% of 340,000 active
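Values derive from four-parameter Hill fits of normalized kinetic data: reads at 0 and 10 min following addition of 50 nM substrate to 10 nM Pol beta preincubated 15 min with compound.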
TDP1 inh = blocks human tyrosyl-DNA phosphodiesterase 1; recombinant TDP1, AlphaScreen DNA substrate cleavage; Potency, µM (doses to about 130 µM), actives largely listed as inhibitors; 0.28% of 350,000 active; Q9NUW8; note: nearly all actives have a fitted effect of over 40% in size
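Compounds were preincubated with Tdp1 (1 nM final) for 15 min at room temperature before substrate (15 nM final) started a 5 min reaction; beads (10 ug/ml final) were then added for 10 min before AlphaScreen detection.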
Pol iota inh = DNA polymerase iota (human) inhibition. Q9UNA4. Pol iota fluorescent replication assay, 10 min. Potency, µM (highest dose often 115 µM), most hits filed as inhibitors. 1% of 390,000 active. AID 588590
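Fluorescent replication assay read twice, at 0 min and 10 min after adding 50 nM (final) substrate. Enzyme (10 nM) and compounds were first incubated 15 min at room temperature; enzyme-free buffer wells were negative controls.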
Pol kappa inh = blocks human DNA polymerase kappa activity; purified Pol kappa, fluorescent DNA synthesis assay, 10 min; Q9UBT6; Potency, µM (top dose mostly 107 µM), actives largely listed as inhibitors; 0.53% of 400,000 active
Target sequence (Q9UBT6 whole entry, looked up): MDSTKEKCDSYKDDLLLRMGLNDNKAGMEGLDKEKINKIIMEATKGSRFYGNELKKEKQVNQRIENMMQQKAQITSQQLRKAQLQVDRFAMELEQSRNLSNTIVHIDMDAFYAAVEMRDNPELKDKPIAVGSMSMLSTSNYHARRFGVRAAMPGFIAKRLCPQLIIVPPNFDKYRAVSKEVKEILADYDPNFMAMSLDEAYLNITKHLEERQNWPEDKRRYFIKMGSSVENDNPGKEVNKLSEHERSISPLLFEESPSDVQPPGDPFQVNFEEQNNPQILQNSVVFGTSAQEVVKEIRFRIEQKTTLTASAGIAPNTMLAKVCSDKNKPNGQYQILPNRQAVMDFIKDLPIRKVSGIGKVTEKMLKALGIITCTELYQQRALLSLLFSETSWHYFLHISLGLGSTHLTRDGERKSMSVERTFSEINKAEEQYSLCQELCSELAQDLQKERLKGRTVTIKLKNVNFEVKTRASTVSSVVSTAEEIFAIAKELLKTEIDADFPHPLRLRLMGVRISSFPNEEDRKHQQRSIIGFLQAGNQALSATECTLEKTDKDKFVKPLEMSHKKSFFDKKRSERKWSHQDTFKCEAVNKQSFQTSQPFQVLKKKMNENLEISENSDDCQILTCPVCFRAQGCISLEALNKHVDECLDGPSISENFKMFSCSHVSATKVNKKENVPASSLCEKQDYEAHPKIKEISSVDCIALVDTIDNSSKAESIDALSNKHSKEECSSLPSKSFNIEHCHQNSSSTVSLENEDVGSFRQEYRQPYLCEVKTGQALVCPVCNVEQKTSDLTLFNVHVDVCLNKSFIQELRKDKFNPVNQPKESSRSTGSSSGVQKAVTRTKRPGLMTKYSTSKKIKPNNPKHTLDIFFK
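Enzyme at 10 nM met test compounds for 15 min at room temperature. Substrate addition (50 nM final) began the reaction, which was monitored by fluorescence at 0 and 10 min.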
POLH inh = DNA polymerase eta (human) inhibition; Q9Y253; recombinant Pol eta, fluorescent DNA replication assay; Potency, µM (doses to about 114 µM), actives largely listed as inhibitors; 1.2% of 390,000 active
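Pol eta (10 nM) was preincubated with compounds for 15 min at room temperature, after which fluorescent replication substrate (50 nM final) was added to start the reaction. Fluorescence was read kinetically at 0 and 10 min.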
A number is an active result; 0 = inactive; ? = inconclusive; - = not tested or not shown; [ ] = dose if it differs, or a comment. The list is not random: actives were taken first. Their share in the collection is about 2.4%. Calls come from the whole dose curve; as a rule, active = well fitted curve in the direction sought with a large enough effect; inconclusive = small, poorly fitted or top-dose-only effect, or another doubt; inactive = no such curve, though single readings can be large; an effect the other way counts as inactive or inconclusive.

SMILES	Pol beta inh	TDP1 inh	Pol iota inh	Pol kappa inh	POLH inh
COc1cccc(C2c3c(ncn(-c4ccccc4OC)c3=N)Oc3ccc4ccccc4c32)c1 (centres undefined)	-	0	-	-	-
O=c1c(-c2ccccc2)n[nH]c2ccccc12	0	0	0	0	0
CC(C)(C)n1ncc2c(=O)n(Cc3ccc(SC(=O)O)cc3Cl)cnc21	-	-	0	0	-
CC1CCN(S(=O)(=O)c2ccc3ccccc3c2)CC1	0	0	0	0	0
N#Cc1c2c(c(-c3ccco3)[nH]c1=O)CCCC2	0	0	28.2µM	?	0
COc1cccc(-n2nnc(-c3nc(-c4ccccc4F)no3)c2C)c1	0	0	0	0	0
CC(=O)NS(=O)(=O)c1ccc(NC(=O)c2ccc(NC(=O)c3cccs3)cc2)cc1	-	45µM	?	0	0
Cn1c(/N=C/c2c(O)ccc3ccccc23)nc2ccccc21	50µM	0	7.9µM	0	89µM
C=CCNC(=O)c1ccccc1NC(=O)Nc1ccccc1	0	0	89µM	0	0
CC1CC(C)CN(C(=O)COC(=O)/C=C/c2cccc([N+](=O)[O-])c2)C1 (centres undefined)	-	0	?	0	0
Cn1c(=O)n(Cc2ccccc2Cl)c(=O)c2c1nc1n2CCN1c1ccccc1	0	0	0	0	0
Cc1cccc(CC2S/C(=N/N=C/c3ccco3)N(c3ccccc3)C2=O)c1 (centres undefined)	35µM	0	0	0	0
O=C(O)c1ccc(N2C(=O)CSC2=S)cc1	-	-	?	79µM	0
O=C(COC(=O)c1cc(-c2ccco2)nc2ccccc12)NCc1ccc2c(c1)OCO2	28µM	0	0	0	?
O=[N+]([O-])c1ccc(Sc2ccncn2)c([N+](=O)[O-])c1	-	-	-	-	50µM
CC(=O)Nc1cccc(-n2nnc(SCC(N)=O)n2)c1	0	-	0	0	0
CN1C2C=C3C(C#N)=C(N)C(C#N)(C#N)[C@@H](c4cccc(F)c4)[C@@H]3C1CC2 (some centres undefined)	0	0	20µM	0	0
COc1ccc(/C=N/NC(=O)c2cc(C(C)(C)C)[nH]n2)cc1COc1ccc(F)cc1F	0	0	89.1µM	0	0
CCOC(=O)CC(=O)CSc1nc(CC)c(C)cc1C#N	0	71µM	0	0	0
Cc1ccc(CS(=O)(=O)c2ncc(Cl)c(C(=O)Nc3nc4ccc(C)cc4s3)n2)cc1	0	0	?	0	0
CCCn1c(/N=C/c2ccccc2O)nc2ccccc21	0	0	0	0	?
COc1ccc(CCC(=O)NCc2nc3cccnc3n2Cc2ccc(C)cc2)cc1	0	0	0	0	-
CCOC(=O)c1cc(-c2ccco2)nc2c1c(C)nn2-c1ccccc1	45µM	0	0	0	?
Cc1cc(/C=C2\SC(=S)NC2=O)c(C)n1-c1ccccc1	?	0	?	?	50µM
COc1cccc(CCNc2ncnc3c2nnn3C)c1	0	0	0	0	0
SMILES	Pol beta inh	TDP1 inh	Pol iota inh	Pol kappa inh	POLH inh
CCN(CC)CCN(C)c1ccc(/C=C/c2ccnc3ccccc23)cc1	-	-	0	0	-
Cc1ccc(C(=O)N/N=C/c2c(O)ccc3ccccc23)cn1	50µM	-	?	0	50µM
O=C(Nc1nnc(S(=O)(=O)N2CCc3ccccc32)s1)c1cccc(Cl)c1	0	0	0	0	89.1µM
Cc1nc(N=Nc2ccc(C(=O)O)cc2)c(COP(=O)(O)O)c(C=O)c1O	?	14µM	0	?	?
Cc1c(NC(=O)C2CC=CCC2C(=O)O)c(=O)n(-c2ccccc2)n1C (centres undefined)	25.1µM	-	0	0	?
COc1cc(OC)c(/C=C/c2ccc3ccccc3n2)c(OC)c1	-	-	?	0	-
N#Cc1c(-c2cccnc2)c2c([nH]c1=S)CCCC2	0	0	?	0	0
COc1cc(/C=N/NC(=O)c2cc(-c3ccco3)nc3ccccc23)cc(OC)c1O	50µM	0	45µM	?	?
NS(=O)(=O)c1cccc(NC(=O)c2ccc3nc[nH]c3c2)c1	50µM	-	?	?	79µM
CCOc1ccccc1N1CC(C(=O)N(CC)C2CCS(=O)(=O)C2)CC1=O (centres undefined)	-	0	?	0	50µM
O=C(Cn1ncc(Cl)c(Cl)c1=O)NC1CCS(=O)(=O)C1 (centres undefined)	?	-	14µM	?	?
CCc1ccccc1N(C)C(=O)c1cnc(N2CCOCC2)c2ccccc12	0	0	0	0	0
Cc1ccc(Cn2c(=S)[nH]c3ccc(N4CCOCC4)cc3c2=O)o1	0	-	14.1µM	?	0
Cc1cccc(/C=N/NC(=O)c2cc(Br)ccc2OCc2ccccc2)n1	44.7µM	-	?	0	0
CC(=O)NC1=NN(C(C)=O)C(C)(c2ccccc2)S1 (centres undefined)	7.1µM	-	0	0	0
COc1ccc(OC)c2sc(NC(=O)c3cccc(N4C(=O)CCC4=O)c3)nc12	?	0	28µM	0	?
O=C(CSc1nc(NS(=O)(=O)c2ccccc2)cc(=O)[nH]1)Nc1cccc(C(F)(F)F)c1	?	0	?	0	0
COc1cccc(CN(C(=O)c2cccc(C)c2)C2CCS(=O)(=O)C2)c1 (centres undefined)	0	0	0	0	0
NC(=O)CC(NC(=O)Cc1ccc(Br)cc1)c1ccc(NC2CCN(Cc3ccccc3)CC2)c([N+](=O)[O-])c1 (centres undefined)	45µM	-	0	0	0
CC(C)C(=O)Nc1cc2c3c(c1)CCC(=O)N3CCC2	0	0	35µM	?	0
CCCCCC(=O)NNC(=O)c1ccc(-c2ccccc2)cc1	39.8µM	0	?	0	0
CC1CCN(S(=O)(=O)c2ccc3c(c2)CCC(=O)N3CC(=O)Nc2cccc(C#N)c2)CC1	50µM	?	?	0	79µM
CC(=O)Nc1ccn(C2CC3OCC(NC(=O)C(NC(=O)OC(C)(C)C)C(C)OCc4ccccc4)C3O2)c(=O)n1 (centres undefined)	-	0	0	0	-
O=C(Cc1cnn(-c2ccccc2)c1)c1ccc(O)c(O)c1O	?	0	?	2.51µM	?
COc1ccc(-c2cc(C(=O)Oc3ccc(C#N)cc3)no2)cc1	0	0	0	0	0
SMILES	Pol beta inh	TDP1 inh	Pol iota inh	Pol kappa inh	POLH inh
COc1cccc(NC(=O)Nc2cc(-c3cn4cccnc4n3)ccc2OC)c1	0	0	?	0	?
CC1=CC(=O)CC2C1(C)CCC(C)C2(C)CCC(C)CC(=O)O (centres undefined)	44.7µM	-	89.1µM	0	79.4µM
O=c1[nH]c(=O)n([C@@H]2O[C@H](CO)[C@@H](O)[C@H]2O)cc1Br	-	0	-	0[19.4 µM]	-
CC(=O)Nc1cccc(NC(=O)CSc2ccc(-c3ccco3)nn2)c1	25.1µM	0	22.4µM	?	17.8µM
C=C(C)C(=O)OCCOC(=O)C(=C)C	-	0	-	0	-
Cc1[nH]c2ccccc2c1/C=N/Nc1ccccn1	0	0	-	-	-
CC(=O)Nc1ccc(S(=O)(=O)N2CCSC2c2ccco2)cc1 (centres undefined)	0	-	0	0	0
